# The source made the active and inactive calls.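 The calls were made as follows: active = any rise in protein melting temperature, meaning a thermal shift above zero; inactive = the rest.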
# Target: Luciferin 4-monooxygenase (Photinus pyralis) (UniProt P08659)
# Assay: Thermal Shift Assay for Inhibitors of FLuc (Firefly Luciferase, Photinus pyralis) in Presence of ATP
# Conditions: Purified FLuc with ATP, SYPRO Orange thermal shift; at 200 µM; active compounds read high
# Description: Firefly (Photinus pyralis) luciferase (FLuc) is widely used as a reporter in biological assays. […] In order to determine if FLuc thermal stabilization parallels inhibitor potency, a fluorescence-based thermal denaturation assay was developed in this present study. An environmentally sensitive fluorescence dye, SYPRO Orange (Invitrogen, presently Life Technologies) was utilized to monitor the fluorescence change as a function of temperature. The dye preferentially binds to the hydrophobic regions of the protein, and its high signal-to-noise ratio, large Stokes shift and high excitation wavelength make it ideal for thermal shift application. In this assay, the melting temperature (Tm) (the inflection point of the protein melt transition) was assessed for each sample tested. Differences in the Tm between controls and compound-containing samples were determined (the thermal shift or delta Tm), and compounds were ranked by the degree of their thermal shift at the top concentration (200 uM). […] FLuc catalyzes light production in bioluminescent organisms. The reaction requires luciferin, ATP and O2 as substrate, and it includes the formation of a luciferyl-AMP intermediate and the subsequent production of light, AMP, oxyluciferin and CO2. In this study, PTC124 and analogues were evaluated for their potential to stabilize FLuc in the absence and presence of ATP. This particular BioAssay is in the presence of ATP. See related BioAssay "Thermal Shift Assay for Inhibitors of FLuc (Firefly Luciferase, Photinus pyralis) in the Absence of ATP" See [6] for more details on this assay and related studies. Welch, et al. PTC124 targets genetic disorders caused by nonsense mutations. Nature 447 (2007) 87-91. D.S. Auld, N. Thorne, W.F. Maguire, and J. Inglese, Mechanism of PTC124 activity in cell-based luciferase assays of nonsense codon suppression. Proc Natl Acad Sci U S A 106 (2009) 3585-90. D.S. Auld, N. Thorne, D.T. Nguyen, and J. Inglese, A specific mechanism for nonspecific activation in reporter-gene assays. ACS Chem Biol 3 (2008) 463-70. [4]F.H. Niesen, H. Berglund, and M. Vedadi, The use of differential scanning fluorimetry to detect ligand interactions that promote protein stability. Nat Protoc 2 (2007) 2212-21. J.R. de Wet, K.V. Wood, M. DeLuca, D.R. Helinski, and S. Subramani, Firefly luciferase gene: structure and expression in mammalian cells. Mol Cell Biol 7 (1987) 725-37. Auld, et al. Molecular Basis for the High Affinity Binding and Stabilization of Firefly Luciferase by PTC124. Proc Natl Acad Sci U S A, accepted.
# Assay Protocol: 1.8 uM FLuc was tested in Tris-acetate buffer (pH 7.6) or phosphate buffer saline (pH 7.4). ATP final concentration was 2 mM. Compounds were tested at 200 uM. Data was captured on an iQ5 Real Time PCR Detection system (Bio-Rad) using a temperature range from 20 to 95C in increments of 1C and a ramping rate of 0.1C/s. Fluorescence intensity changes (Ex 490/Em 575 nm) were monitored with a charge-coupled device (CCD) camera. Buffer: 50 mM Tris-acetate, pH 7.6 (with or without 2 mM ATP); 1X PBS, pH 7.4 (with or without 2 mM ATP)
# Chain of Luciferin 4-monooxygenase (Photinus pyralis) (P08659 whole entry, looked up): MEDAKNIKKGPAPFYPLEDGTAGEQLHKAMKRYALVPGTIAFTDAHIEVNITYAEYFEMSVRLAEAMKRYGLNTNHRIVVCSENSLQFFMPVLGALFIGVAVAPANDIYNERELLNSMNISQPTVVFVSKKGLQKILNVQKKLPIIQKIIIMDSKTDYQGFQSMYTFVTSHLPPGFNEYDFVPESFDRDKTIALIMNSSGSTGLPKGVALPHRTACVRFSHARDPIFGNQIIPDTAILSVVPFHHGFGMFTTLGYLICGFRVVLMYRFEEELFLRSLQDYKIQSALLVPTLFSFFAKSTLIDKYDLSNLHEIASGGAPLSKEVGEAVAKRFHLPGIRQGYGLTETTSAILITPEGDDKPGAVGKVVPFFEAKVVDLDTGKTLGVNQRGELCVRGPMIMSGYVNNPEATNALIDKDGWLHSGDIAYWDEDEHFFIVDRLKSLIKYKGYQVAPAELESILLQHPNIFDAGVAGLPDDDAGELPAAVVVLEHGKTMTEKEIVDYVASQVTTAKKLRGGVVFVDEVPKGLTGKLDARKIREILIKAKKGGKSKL
row,SMILES,thermal shift (delta Tm)
1,NC(=O)c1cccc(-c2noc(-c3ccccc3F)n2)c1,6.12 C (active)
2,NC(=O)c1ccccc1-c1noc(-c2ccccc2F)n1,3.72 C (active)
3,Nc1ncnc2c1ncn2[C@@H]1O[C@H](COP(=O)(O)OC(=O)c2cccc(-c3noc(-c4ccccc4F)n3)c2)[C@@H](O)[C@H]1O,12.6 C (active)
4,O=C(O)c1ccc(-c2noc(-c3ccccc3F)n2)cc1,11.6 C (active)
5,O=C(O)c1cccc(-c2noc(-c3ccccc3F)n2)c1,13.1 C (active)
6,O=C(O)c1cccc(-c2noc(-c3cccc(Cl)c3)n2)c1,11.8 C (active)
7,O=C(O)c1ccccc1-c1noc(-c2ccccc2F)n1,5.48 C (active)
8,Fc1ccccc1-c1nc(-c2cccc(-c3nn[nH]n3)c2)no1,6.04 C (active)
